Here are results for 25 compounds from PubChem BioAssay (Tox21).

Experiment [1] is described as follows: A CellTox Green Cytotoxicity Assay to monitor cytotoxicity in HepG2 cells - 32 hour (AID 1224883). Note: nearly all actives have a fitted effect of over 50% in size. Note: potency is the fitted concentration of half-maximal effect. The essentials:
(§1)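 Fluorescent DNA-binding dye, 600 HepG2 cells/well, 5 h preincubation then compound in DMSO; same plates read at 0–40 h, 37 C.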

Experiment [2] can be described thus: A CellTox Green Cytotoxicity Assay to monitor cytotoxicity in HEK293 cells - 8 hour (AID 1224884). Note: nearly all actives have a fitted effect of over 35% in size. The essentials:
(§2)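 Homogeneous no-lysis format: HEK293 cell suspension mixed with CellTox Green reagent, seeded, incubated 5 h at 37 C/5% CO2, then dosed by pintool with compound in DMSO.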

Experiment [3] can be described thus: qHTS RealTime-Glo MT Cell Viability Assay in HepG2 cells - 16 hour (AID 1224885). Note: nearly all actives have a fitted effect of over 50% in size. The essentials: (§3)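 Luminescence read-out: viable HepG2 cells reduce a prosubstrate to a NanoLuc substrate, giving a signal proportional to live cell number. Reads taken at 0, 8, 16, 24, 32 and 40 h of compound exposure at 37 C.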
(qHTS replaces the single test concentration by a dilution series.)

A short description of experiment [4]: qHTS RealTime-Glo MT Cell Viability Assay in HEK293 cells - 24 hour (AID 1224886). Note: nearly all actives have a fitted effect of over 50% in size. Note: potency is the fitted concentration of half-maximal effect. The gist of the method:
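Nonlytic real-time viability readout: viable cells convert prosubstrate to NanoLuc substrate, giving luminescence proportional to live cell number. HEK293, 600 cells/well, compound added after 5 h, continuous culture at 37 C.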

A short description of experiment [5]: qHTS RealTime-Glo MT Cell Viability Assay in HEK293 cells - 8 hour (AID 1224887). Note: nearly all actives have a fitted effect of over 50% in size. Note: potency is the fitted concentration of half-maximal effect. The essentials: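 Measured as luminescence from the same continuously cultured HEK293 wells at successive time points (0, 8, 16, 24, 32, 40 h) after compound addition. Reagent present from seeding; dosing at 5 h; incubation 37 C.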
Experiment [6] is described as follows: A CellTox Green Cytotoxicity Assay to monitor cytotoxicity in HEK293 cells - 16 hour (AID 1224888). Note: nearly all actives have a fitted effect of over 35% in size. Note: potency is the fitted concentration of half-maximal effect. The essentials:
as §2

The nature of experiment [7]: qHTS RealTime-Glo MT Cell Viability Assay in HepG2 cells - 0 hour (AID 1224889). Note: nearly all actives have a fitted effect of over 50% in size. Note: potency is the fitted concentration of half-maximal effect. The gist of the method:
as §3

Experiment [8] in a line: A CellTox Green Cytotoxicity Assay to monitor cytotoxicity in HepG2 cells - 8 hour (AID 1224890). Note: nearly all actives have a fitted effect of over 45% in size. The gist of the method:
as §1

The nature of experiment [9]: qHTS assay to identify small molecule antagonists of the estrogen receptor alpha (ER-alpha) signaling pathway using the BG1 cell line in the presence of 0.1 nM 17-beta-estradiol - cell viability counter screen (AID 1259241). Note: nearly all actives have a fitted effect of over 40% in size. The gist of the method: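 Live-cell protease activity (CellTiter-Fluor fluorescence, 30 min) was read in the same wells after VM7Luc4E2 cells had been exposed to compounds with 0.1 nM 17beta-estradiol for 22 hr at 37C.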

Values joined by “and” are separate entries in the source; they are usually repeats but may differ in a detail not shown here. Identical values can stand only once. Inconclusive results are not listed. Active and inactive are the calls of the source. Calls come from the whole dose curve; as a rule, active = well fitted curve in the direction sought with a large enough effect in the repeat runs; inconclusive = weak or mixed curves; inactive = no such curve, though single readings can be large; an effect the other way counts as inactive or inconclusive.

In the case of `CCCCN(N=O)C(=N)N[N+](=O)[O-]`, the Potency result in experiment [1], in [2], in experiment [3], in experiment [4], in [5] and in experiment [6] was “inactive” in each case. For the same compound, the Potency result in experiment [7], in experiment [8] and in [9] was “inactive” each time.

Turning to `O=S1OC[C@@H]2[C@H](CO1)[C@]1(Cl)C(Cl)=C(Cl)[C@@]2(Cl)C1(Cl)Cl` (some centres undefined), the Potency result in experiment [7] and in [9] was “inactive” throughout.

Regarding `O=C(O)C(F)(F)C(F)(F)C(F)(F)C(F)(F)C(F)(F)C(F)(F)C(F)(F)C(F)(F)C(F)(F)C(F)(F)F`, the Potency entry in [2], in experiment [3], in experiment [4], in experiment [5] and in experiment [9] was “inactive” in each case.

Take `CCCCC(O)(Cn1cncn1)c1ccc(Cl)cc1Cl` (centres undefined): the Potency in experiment [1] was 48.9 µM (active); in [4], 43.6 µM (active); in [5], 43.6 µM (active); in [7], 24.5 µM (active).

On to `CC(C)O.CC(C)O.OCCN(CCO)CCO.OCCN(CCO)CCO.[Ti]`, for which the Potency entry in experiment [1], in experiment [2], in experiment [3], in experiment [4], in experiment [5] and in experiment [6] was “inactive” each time. Also, the Potency result in experiment [7], in experiment [8] and in experiment [9] was “inactive” in each case.

`C=CCOC(C)=O`: the Potency result in [1], in experiment [2], in experiment [3], in experiment [4], in experiment [6] and in experiment [8] was “inactive” in each case. Moreover, in experiment [9], the Potency result is “inactive”. For the same compound, the Potency in experiment [7] is 12.1 µM (active).

For `Nc1nc(=S)[nH][nH]1`, the Potency entry in [1], in experiment [2], in [3], in [4], in experiment [6] and in experiment [7] was “inactive” throughout. The Potency entry in experiment [8] and in experiment [9] was “inactive” in each case.

With `Nc1ccc(N=Nc2ccc(-c3ccc(N=Nc4c(S(=O)(=O)O)cc5cc(S(=O)(=O)O)c(N=Nc6ccccc6)c(O)c5c4N)cc3)cc2)c(N)c1`, the Potency result in [1], in [2], in experiment [3], in experiment [4], in experiment [5] and in [6] was “inactive” each time. The Potency result in experiment [8] is “inactive”.

For `O=C(N[C@H](c1ccccc1)[C@@H]1CN2CCC1CC2)c1c(Cl)ccc(C(F)(F)F)c1Cl`, the Potency entry in experiment [2], in [3], in experiment [5], in experiment [7], in [8] and in experiment [9] was “inactive” in each case. Besides, in experiment [4], the Potency is 70.2 µM (active).

For the compound `Clc1cc(C(Cl)(Cl)Cl)cnc1Cl`, the Potency in experiment [1] is 34.7 µM (active). In addition, the Potency result in experiment [2], in experiment [3], in [6], in experiment [7], in experiment [8] and in experiment [9] was “inactive” each time.

`O=S(=O)(O)C(F)(F)C(F)(F)C(F)(F)C(F)(F)F`: the Potency entry in experiment [1], in experiment [2], in [3], in [6], in [7] and in experiment [9] was “inactive” in each case.

For the compound `NCCCNCCCN`, the Potency result in [1], in experiment [2], in experiment [3], in experiment [4], in [5] and in [7] was “inactive” in each case. Besides, the Potency entry in experiment [8] and in experiment [9] was “inactive” each time.

For the compound `O=[N+]([O-])c1cc(C(F)(F)F)cc([N+](=O)[O-])c1Cl`, the Potency entry in experiment [1], in experiment [2], in experiment [3], in experiment [6], in experiment [7] and in [8] was “inactive” in each case. For the same compound, in [9], the Potency result was “inactive”. Also, the Potency in [5] was 43.8 µM (active).

Consider `c1ccc(CN2CCNCC2)cc1`, for which the Potency entry in [1], in [2], in experiment [3], in experiment [4], in [6] and in experiment [7] was “inactive” each time. The Potency result in [8] and in experiment [9] was “inactive” each time.

In the case of `CCC(COC(=O)c1cc(OC)c(OC)c(OC)c1)(c1ccccc1)N(C)C` (centres undefined), the Potency entry in experiment [1], in experiment [2], in experiment [3], in experiment [7], in experiment [8] and in experiment [9] was “inactive” each time. Besides, in experiment [5], the Potency is 26.8 µM (active).

Consider `COC(C)(C)CCC[C@H](C)C/C=C/C(C)=C/C(=O)OC(C)C`, for which the Potency entry in experiment [1], in [2], in experiment [3], in [4], in experiment [7] and in [8] was “inactive” each time. In addition, the Potency entry in experiment [9] is “inactive”.

Turning to `CC[C@H]1C[C@H]2[C@@H]3CCC4=CC(=O)CC[C@@H]4[C@H]3CC[C@]2(C)[C@H]1O`, the Potency entry in experiment [2], in experiment [3], in experiment [7], in experiment [8] and in experiment [9] was “inactive” each time.

For the compound `CC(=O)c1cc2c(cc1C)C(C)(C)C(C)CC2(C)C` (centres undefined), the Potency in experiment [1] is 38.9 µM (active); in experiment [6] it was 19.5 µM (active). Besides, the Potency result in [3], in experiment [7] and in experiment [9] was “inactive” throughout.

As for `C[C@@H]1CC[C@H]2[C@@H](C)C(=O)O[C@@H]3O[C@@]4(C)CC[C@@H]1[C@]32OO4`, the Potency entry in [1], in experiment [2], in experiment [3], in experiment [4], in experiment [5] and in [6] was “inactive” in each case. The Potency entry in experiment [7] and in experiment [9] was “inactive” each time.

With `O=C1C(=O)c2cccc3cccc1c23`, the Potency result in [1], in experiment [2], in [3], in experiment [6], in experiment [7] and in experiment [8] was “inactive” throughout. Besides, the Potency entry in experiment [9] was “inactive”.

Turning to `C(=NC1CCCCC1)=NC1CCCCC1`, the Potency was 11 µM (active) and 12.3 µM (active) in experiment [1]; 19.6 µM (active) and 19.5 µM (active) in experiment [4]. The Potency result in [2], in [7], in experiment [8] and in experiment [9] was “inactive” throughout.

As to `Sc1ccccc1Cl`, the Potency result in [2], in [3], in experiment [4], in [5], in experiment [7] and in experiment [9] was “inactive” in each case.

`Clc1cc(Cl)c(Cl)c(Cl)c1`: the Potency result in experiment [1], in experiment [2], in [3], in experiment [4], in experiment [5] and in experiment [7] was “inactive” each time. For the same compound, the Potency result in experiment [8] and in experiment [9] was “inactive” in each case.

Regarding `CCOP(=O)(OCC)Oc1ccc([N+](=O)[O-])cc1`, the Potency entry in [1], in experiment [2], in [3], in experiment [4], in [5] and in experiment [7] was “inactive” each time. In addition, the Potency result in experiment [8] and in experiment [9] was “inactive” in each case.

On to `OCCCBr`, for which the Potency result in [1], in experiment [3], in [4], in [7], in experiment [8] and in [9] was “inactive” in each case.
